The values that follow come from ChEMBL document CHEMBL1157539, “Thousands of chemical starting points for antimalarial lead identification” (Nature, 2010).

Type in all cases: functional
Test [1] has as its system Plasmodium falciparum. The test can be described thus: GSK_TCMDC: Inhibition of Plasmodium falciparum 3D7 in whole red blood cells, using parasite LDH activity as an index of growth. Test compounds present at 2uM.
For test [2], the system named is Plasmodium falciparum. The test can be described thus: GSK_TCMDC: Inhibition of Plasmodium falciparum Dd2 in whole red blood cells, using parasite LDH activity as an index of growth. Test compounds present at 2uM.
Another test has as its system HepG2. The experiment in a line: GSK_TCMDC: Percent inhibition of human HepG2 cell line. Test compounds present at 10uM.

As to `CCN(CC)Cc1cccc(-c2cc3c(-c4ccc(C(=O)O)c(C(C)C)c4)ccnc3[nH]2)c1OC.O=C(O)C(F)(F)F`, the Inhibition (usually the relative decrease from the control value, in per cent) came to 99% in the test on Plasmodium falciparum [1], 99% in the test on Plasmodium falciparum [2] and 57% with HepG2.
Take `Cn1nc(C(F)(F)F)c(-c2ccc(F)cc2)c1NC(=O)Nc1ccccc1`: the Inhibition with Plasmodium falciparum [1] came out at 100%; with Plasmodium falciparum [2], 99%; in the test on HepG2 it was 3%.
The matching figures for `COc1cc(COc2c(C)nc(N)nc2N)cc(OC)c1OC.Cl`: 100%, 0% and 7%.
The matching figures for `C=CCOc1cccc2c1CCN(CCN1CCC(NC(=O)c3ccc(-c4ccc(Cl)cc4)cc3)CC1)C2`: 93%, 22% and 35%.
As for `Cc1cc(=NN=Cc2ccccc2Cl)c2cc(F)ccc2[nH]1`, the Inhibition worked out at 100% with Plasmodium falciparum [1], 4% in the test with Plasmodium falciparum [2] and 5% in the test with HepG2.
The matching figures for `COc1cc(Br)c(S(=O)(=O)n2cc(CN3CCC(N)CC3)c3cc(Cl)ccc32)cc1OC.O=C(O)C(F)(F)F`: 99%, 32% and 27%.
The matching figures for `COc1cccc(NC(=O)Cn2c(C)c(C(=O)C(F)(F)F)c3ccccc32)c1`: 97%, 94% and 2%.
On to `Cc1cc2nc(-c3cccc(C(=O)NC4CCN(Cc5ccccc5)CC4)c3)[nH]c2cc1C`, for which the figures for the Inhibition in the test with Plasmodium falciparum [1], with Plasmodium falciparum [2] and in the test with HepG2 were 100%, 13% and 32%, respectively.
The matching figures for `Cc1cc(NC(=O)CCCN2CCN(c3cccc(Cl)c3Cl)CC2)ccc1N1CCN(C(C)C)CC1.Cl`: 100%, 53% and 86%.
The matching figures for `COc1cc(-n2cnc3cc(-c4ccc([N+](=O)[O-])cc4)sc3c2=O)ccc1OCCN1CCCC1.O=C(O)C(F)(F)F`: 97%, 79% and 44%.
The matching figures for `Cn1c(NC(=O)C2CCC(CNC(=O)c3ccc(O)c(-c4cccc([N+](=O)[O-])c4)c3)CC2)nc2ccccc21` (configuration not stated): 95%, 97% and 6%.
Regarding `Cc1nc2ccc([N+](=O)[O-])cc2c(=O)n1OCc1ccccc1`, the Inhibition with Plasmodium falciparum [1] turned out to be 98%; in the test on Plasmodium falciparum [2] it was 0%; with HepG2, 2%.
On to `CN1CCC(NCc2ccc(-c3cccc(S(=O)(=O)NCc4ccccc4)c3)cc2)CC1.O=C(O)C(F)(F)F`, for which the Inhibition in the test with Plasmodium falciparum [1] is reported as 100%; in the test on Plasmodium falciparum [2] it was 94%; with HepG2 it was 72%.
The matching figures for `C[C@H](NC(=O)c1c(CN2CCN(C(=O)C(C)(C)C)CC2)c(-c2cccs2)nc2ccccc12)C1CCCCC1`: 89%, 62% and 2%.
The matching figures for `COCc1ccc(CN2CCC(C(=O)Nc3ccc(-c4nc5ccccc5[nH]4)cc3)CC2)o1`: 97%, 13% and 13%.
The matching figures for `CN(C)c1c(CNCCCCCCNCc2ccc3ccccc3c2N(C)C)ccc2ccccc12.CS(=O)(=O)O`: 100%, 51% and 100%.
Regarding `NC(=O)c1cccc(C(=O)Nc2cccc(-c3csc(-c4nc5ccccc5[nH]4)c3)c2)c1`, the Inhibition in the test on Plasmodium falciparum [1] is reported as 100%; with Plasmodium falciparum [2], 92%; with HepG2 it was 16%.
The matching figures for `CCCC(C)c1ccc(N2C(N)=NC(N)=NC2(C)C)cc1.Cl` (configuration not stated): 90%, 7% and 51%.
For the compound `COc1ccc(CC(=O)NC(CCCN2CCC(c3ccccc3)CC2)c2ccc(Cl)c(Cl)c2)cc1OC` (configuration not stated), the results for the Inhibition in the test on Plasmodium falciparum [1], with Plasmodium falciparum [2] and in the test on HepG2 were 82%, 57% and 28%, respectively.
The matching figures for `Cc1cccc(C)c1OC(=O)C(C)C(O)C1(Sc2ccccc2)CCN(C)CC1` (configuration not stated): 98%, 92% and 23%.
The matching figures for `CC(=O)Nc1ccc(C(=O)Nc2cccc(-c3ccc(-c4nc5ccccc5[nH]4)cc3)c2)cn1`: 100%, 93% and 12%.
For the compound `CCOC(=O)C1=C(C)NC2=C(C(=O)CCC2)C1c1cn(Cc2ccc(Cl)cc2Cl)nc1-c1ccccc1` (configuration not stated), the Inhibition with Plasmodium falciparum [1] came to 100%; with Plasmodium falciparum [2], 96%; in the test on HepG2, 0%.
For the compound `COc1ccc(-c2nc(NC(=O)CS(=O)(=O)c3ccc(F)cc3)sc2C)cc1`, the Inhibition worked out at 100% with Plasmodium falciparum [1], 99% with Plasmodium falciparum [2] and 20% with HepG2.
The matching figures for `CCN(CC)CCCN(C(=O)c1cc2c(C)nn(-c3ccccc3)c2s1)c1nc(-c2ccc(OC)cc2)cs1.Cl`: 89%, 32% and 12%.
The matching figures for `CC(=O)Nc1nc(C(=O)Nc2cccc(-c3ccc(-c4nc5cccc(C)c5[nH]4)s3)c2)cs1`: 100%, 67% and 14%.
The matching figures for `C=C(C)Cn1cc(C2CCN(CCN3CCC(CNC(=O)c4ccc(-c5ccc(C#N)cc5)cc4)CC3)CC2)c2ccccc21`: 99%, 94% and 64%.
Take `Cc1cccc2nc(-c3cccc(-c4cccc(CNCCc5ccncc5)c4)c3)[nH]c12.O=C(O)C(F)(F)F`: the values for the Inhibition in the test with Plasmodium falciparum [1], in the test on Plasmodium falciparum [2] and in the test on HepG2 were 100%, 99% and 20%, respectively.
The matching figures for `CN(CC(=O)Nc1ccc(F)cc1)C(=O)c1ccc(-c2ccc(F)cc2)o1`: 89%, 84% and 3%.
The matching figures for `Br.CC1(C)NC(N)=NC(=N)N1OCCNCc1ccc(Cl)cc1`: 95%, 0% and 5%.
The matching figures for `CC(C)N1CCC(N(Cc2ccc(-c3ccc(C(F)(F)F)cc3)cc2)C(=O)Cn2c(SCc3cccc(F)c3F)cc(=O)c3ccccc32)CC1.O=C(O)C(O)C(O)C(=O)O`: 100%, 77% and 52%.
Consider `COc1ccc2nc(C)cc(N/N=C/C=C/c3ccccc3)c2c1`, for which the Inhibition with Plasmodium falciparum [1] was 100%; in the test on Plasmodium falciparum [2], 100%; with HepG2, 27%.
Consider `COc1ccc(CN2CCN(Cc3cc(Cl)ccc3O)CC2CCO)c(C)c1C` (configuration not stated), for which the figures for the Inhibition with Plasmodium falciparum [1], with Plasmodium falciparum [2] and in the test with HepG2 were 94%, 76% and 1%, respectively.
The matching figures for `CCOc1cc(C(=O)N[C@@H](Cc2ccccc2)[C@H](O)CNCc2cc(OC)cc(OC)c2)cc(N2CCCCS2(=O)=O)c1.Cl`: 100%, 98% and 0%.
The matching figures for `CCc1cn2c3c(cc(C(=O)N[C@@H](Cc4ccccc4)[C@H](O)CNC(C)(C)CCCC(C)C)cc13)N(C)S(=O)(=O)C2.O=CO`: 98%, 98% and 71%.
The matching figures for `CC(C)c1ccc(NC(=O)c2ccc(C(=O)NCC3CCN(CC4CCCCC4)CC3)cc2)cc1.O=C(O)C(F)(F)F`: 92%, 18% and 26%.
Consider `FC(F)(F)c1ccc(CNC2CCN(CC3CCCCC3)CC2)cc1.O=C(O)C(F)(F)F`, for which the Inhibition came to 87% in the test on Plasmodium falciparum [1], 5% in the test with Plasmodium falciparum [2] and 4% with HepG2.
The matching figures for `CN(C)c1cc2c(Nc3ccc4nc(Cc5ccccc5)[nH]c4c3)ncnc2cn1` [GW301888X]: 85%, 29% and 11%.
The matching figures for `COc1cc2c(cc1OC)CC(NCc1ccc(-c3ccc4nc[nH]c4c3)cc1)C2.O=C(O)C(F)(F)F`: 97%, 92% and 40%.
The matching figures for `Nc1nccc2ccc(-c3cccc(OCc4ccccc4)c3)cc12.O=C(O)C(F)(F)F`: 100%, 81% and 47%.
As to `Cc1ccc(NC(=O)c2ccc3ncccc3c2)cc1OC1CCN(Cc2ccc(F)cc2)C1.O=C(O)C(F)(F)F` (configuration not stated), the Inhibition with Plasmodium falciparum [1] is given as 83%; in the test on Plasmodium falciparum [2], 28%; in the test on HepG2, 11%.
The matching figures for `CCc1ccc(CN2CCC(CNC(=O)c3cc(-c4ccccc4F)cs3)C2)cc1.O=C(O)C(F)(F)F` (configuration not stated): 100%, 3% and 29%.
Regarding `CCC(C)NC(=O)CN1CN(c2ccccc2)C2(CCN(C(=O)c3ccc(-c4ccccc4)cc3)CC2)C1=O` (configuration not stated), the figures for the Inhibition with Plasmodium falciparum [1], in the test on Plasmodium falciparum [2] and in the test with HepG2 were 100%, 100% and 0%, respectively.
`COc1ccc2nccc(N3CCC(CCNCc4ccc5c(n4)NC(=O)CS5)CC3)c2c1.Cl`: the Inhibition in the test with Plasmodium falciparum [1] worked out at 100%; in the test on Plasmodium falciparum [2], 86%; with HepG2, 55%.
The matching figures for `COc1cc2c(cc1C(F)(F)F)N(C(=O)Nc1cc(Br)cc(-c3cccnc3)c1)CC2`: 96%, 34% and 8%.
The matching figures for `Br.CC(CCON1C(N)=NC(N)=NC1(C)C)c1ccc(Cl)cc1` (configuration not stated): 93%, 97% and 64%.
The matching figures for `COc1ccc2nc(-c3cc(-c4ccc(NC(C)=O)cc4)cnc3N)[nH]c2c1`: 93%, 73% and 55%.
As for `CN1CCN(CCCN(Cc2csc(-c3ccc(CNCc4ccccc4)cc3)n2)S(=O)(=O)c2ccccc2Cl)CC1.O=C(O)C(F)(F)F`, the Inhibition came out at 93% in the test on Plasmodium falciparum [1], 81% in the test with Plasmodium falciparum [2] and 13% with HepG2.
For the compound `CC(C)(C)c1ccccc1OC(=O)c1ccccc1`, the Inhibition is listed as 95% in the test with Plasmodium falciparum [1], 2% in the test with Plasmodium falciparum [2] and 0% in the test with HepG2.
The matching figures for `Cc1ccnc(NC(c2ccc(Cl)c([N+](=O)[O-])c2)c2ccc3cccnc3c2O)c1` (configuration not stated): 89%, 57% and 47%.
The matching figures for `FC(F)(F)c1cccc(CNC2CCN(CC3CCCCC3)CC2)c1.O=C(O)C(F)(F)F`: 100%, 12% and 0%.
The matching figures for `Nc1ccnc(N2CCC(CCOc3ccnc4cc(Cl)ccc34)CC2)c1.O=C(O)C(F)(F)F`: 100%, 99% and 34%.
For the compound `Cc1cnc(C(=O)Nc2cccc(-c3csc(-c4nc5ccccc5[nH]4)c3)c2)cn1`, the Inhibition came to 98% in the test on Plasmodium falciparum [1], 80% with Plasmodium falciparum [2] and 31% in the test on HepG2.
The matching figures for `Cc1noc(C)c1-c1cccc(CNCc2cccc(-c3cccc(-c4nc5cc(F)ccc5[nH]4)c3)c2)c1.O=C(O)C(F)(F)F`: 100%, 73% and 18%.
The matching figures for `C[C@H](Cc1ccc(Oc2ccc(C[C@@H](C)NC[C@H](O)c3cccc(Cl)c3)cc2)cc1)NC[C@H](O)c1cccc(Cl)c1.Cl`: 100%, 96% and 99%.
The matching figures for `O=C(NC1CCN(Cc2cccc(C(F)(F)F)c2)CC1)c1ccc(-c2cccc(C(F)(F)F)c2)s1.O=C(O)C(F)(F)F`: 94%, 54% and 36%.
As for `CCn1ncc2c(NC3CCOCC3)c(CNC(=O)c3ccnn3C)c(C)nc21`, the Inhibition with Plasmodium falciparum [1] amounted to 98%; with Plasmodium falciparum [2] it was 98%; with HepG2 it was 0%.
For the compound `Cc1cc(N(C)C)nc(Nc2ccc(NS(=O)(=O)c3ccccc3)cc2)n1`, the Inhibition is recorded as 92% in the test with Plasmodium falciparum [1], 11% in the test on Plasmodium falciparum [2] and 0% in the test with HepG2.
The matching figures for `CCCCCCCOc1ccc(NC(=O)Nc2ccc(Cn3ncc(N4CCCNCC4)c(Cl)c3=O)cc2)cc1.O=C(O)C(F)(F)F`: 87%, 28% and 60%.
Consider `O=C(Nc1ccccc1)Nc1cccc(-c2cc(CNCCc3ccccc3)sc2-c2ccncc2)c1`, for which the Inhibition in the test with Plasmodium falciparum [1] was 100%; in the test on Plasmodium falciparum [2] it was 84%; in the test on HepG2, 14%.
